The text below walks through data of PubChem BioAssay (NCATS).

Each structure is given as a SMILES string. Results filed as inconclusive are left out. Values without a mark were called inactive. The source made the active and inactive calls. Calls follow the shape of the dose curve; as a rule, active = well fitted curve in the direction sought with a large enough effect; inconclusive = small, poorly fitted or top-dose-only effect, or another doubt; inactive = no such curve, though single readings can be large; an effect the other way counts as inactive or inconclusive.

One assay relates to MCC-13. Description: qHTS assay to identify novel small-molecules to repurpose for Merkel cell carcinoma treatment (AID 1296009). Also: nearly all actives have a fitted effect of over 60% in size. To be noted: MCC and control cell lines, CellTiter-Glo viability, 72 h; series mostly up to 46 µM. The procedure, abridged: (§1)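 72 hr, 37 degree celsius; NPC 8-pt / MIPE 11-pt dose response; compound pinned in DMSO; CellTiter-Glo, 10 min RT, luminescence; normalized to no-cell and DMSO controls.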
(Quantitative high-throughput screening tests each substance at several concentrations.)

The next assay concerns MCC-26. The description is as above. To be noted: MCC and control cell lines, CellTiter-Glo viability, 72 h; series mostly up to 46 µM. The procedure, abridged:
as §1

The subject of another assay is MKL-1. The description is as above. To be noted: MCC and control cell lines, CellTiter-Glo viability, 72 h; series mostly up to 46 µM. Summed up: as §1
Another assay concerns MKL-2. The description is as above. To be noted: MCC and control cell lines, CellTiter-Glo viability, 72 h; series mostly up to 46 µM. The procedure, abridged:
as §1
(Cellular ATP, detected with luciferase, serves as a proxy for viable cell number.)

For another assay, the system named is UISO. The description is as above. To be noted: MCC and control cell lines, CellTiter-Glo viability, 72 h; series mostly up to 46 µM. Summed up: as §1
A further assay relates to WaGa. Described as above. Conditions: MCC and control cell lines, CellTiter-Glo viability, 72 h; series mostly up to 46 µM. Summed up: as §1
The next assay has as its system C33A. Description: Primary qHTS to identify gynecologic anti-cancer compounds using libraries of approved drugs and bioactive compounds (AID 1345084). Also: nearly all actives have a fitted effect of over 55% in size. Also: potency is read from the fitted curve at half-maximal effect. To be noted: Gynecologic cancer cell panel viability, ATPlite luminescence, 48 h; series mostly up to 57.5 µM. The procedure, abridged: (§2)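 Cells, 1,000 per well, were allowed to settle for 16 h at 37 C before compound addition. Five concentrations were tested for 48 h, and viability was read by ATPlite luminescence after 15 min at room temperature.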

Another assay deals with CAOV3. The assay is described as above. Conditions: Gynecologic cancer cell panel viability, ATPlite luminescence, 48 h; series mostly up to 57.5 µM. Summed up: as §2
% is scaled to controls: 0 for no effect and ±100 for the full control effect.

Turning to `CC(C)C(=O)Nc1cccc(C(F)(F)F)c1`, the Potency result in the assay on MCC-13, with MCC-26, in the assay on MKL-1, with MKL-2, in the assay with UISO and in the assay on WaGa was “inactive” each time. In addition, the Potency result in the assay on C33A and with CAOV3 was “inactive” in each case.

For the compound `CC(=O)OCC(=O)Nc1cc(C#N)cc(NC(=O)COC(C)=O)c1Cl`, the Potency result in the assay with MCC-13, in the assay on MCC-26, in the assay on MKL-1, in the assay with MKL-2, in the assay with UISO and in the assay on WaGa was “inactive” in each case. Moreover, the Potency result in the assay on C33A and with CAOV3 was “inactive” in each case.

With `CCCC(=O)OCOC(=O)C1=C(C)NC(C)=C(C(=O)OC)C1c1cccc(Cl)c1Cl` (centres undefined), the Potency entry with MCC-13, with MCC-26, in the assay with MKL-1, in the assay with MKL-2, in the assay with UISO and with WaGa was “inactive” throughout. Besides, the Potency result in the assay on C33A and with CAOV3 was “inactive” in each case.

In the case of `CC(=O)O[C@H]1CC[C@@]2(C)C(=CC[C@@H]3[C@@H]2CC[C@]2(C)C(C(C)=O)=CC[C@@H]32)C1`, the Potency result with MCC-13, with MCC-26, in the assay on MKL-1, in the assay on MKL-2, in the assay on UISO and with WaGa was “inactive” each time. Moreover, the Potency entry with C33A and with CAOV3 was “inactive” throughout.

Regarding `CC[C@@H]([C@H](C)O)n1ncn(-c2ccc(N3CCN(c4ccc(OC[C@@H]5CO[C@@](Cn6cncn6)(c6ccc(F)cc6F)C5)cc4)CC3)cc2)c1=O`, the Potency result with MCC-13, in the assay with MCC-26, in the assay with MKL-1, with MKL-2, in the assay with UISO and in the assay on WaGa was “inactive” throughout. Also, the Potency entry in the assay on CAOV3 was “inactive”. Besides, the Potency in the assay with C33A is 11.2 µM (active).

As for `O=C(O)CCC(=O)OC[C@@H](NC(=O)C(Cl)Cl)[C@H](O)c1ccc([N+](=O)[O-])cc1`, the Potency result with MCC-13, with MCC-26, in the assay on MKL-1, in the assay on MKL-2, with UISO and in the assay with WaGa was “inactive” throughout. In addition, the Potency entry with C33A and in the assay with CAOV3 was “inactive” throughout.

Take `N#Cc1cc(NC(=O)C(=O)O)c(Cl)c(NC(=O)C(=O)O)c1`: the Potency result in the assay on MCC-13, in the assay with MCC-26, with MKL-1, in the assay with MKL-2, in the assay with UISO and in the assay on WaGa was “inactive” in each case. Further, the Potency result with C33A and in the assay with CAOV3 was “inactive” throughout.

As for `CN1Cc2cc(C(=O)N3CCC(C4CCNCC4)CC3)ccc2N[C@@H](CC(=O)O)C1=O`, the Potency entry in the assay on MCC-13, with MCC-26, in the assay on MKL-1, in the assay with MKL-2, in the assay with UISO and in the assay on WaGa was “inactive” each time. Moreover, the Potency entry with C33A and in the assay with CAOV3 was “inactive” in each case.

In the case of `Cc1cccc(OCC(O)CNC(C)(C)C)c1C` (centres undefined), the Potency result with MCC-13, in the assay on MCC-26, in the assay on MKL-1, in the assay with MKL-2, in the assay with UISO and with WaGa was “inactive” in each case. For the same compound, the Potency entry in the assay on C33A and in the assay with CAOV3 was “inactive” each time.

On to `CCCCC(CC)CNC(=O)CC(C)OC(=O)CCC(=O)O` (centres undefined), for which the Potency result in the assay on MCC-13, in the assay with MCC-26, in the assay with MKL-1, with MKL-2, with UISO and with WaGa was “inactive” each time. Also, the Potency entry in the assay with C33A and in the assay on CAOV3 was “inactive” in each case.

As to `CCC(C(=O)OCCN1CCOC(c2ccccc2)C1C)c1ccccc1` (centres undefined), the Potency result in the assay with MCC-13, in the assay on MCC-26, with MKL-1, with MKL-2, in the assay with UISO and in the assay with WaGa was “inactive” in each case. Moreover, the Potency result in the assay on C33A and with CAOV3 was “inactive” in each case.

With `CCCC(CCC)(C(=O)OCC)C(=O)OCC`, the Potency entry in the assay with MCC-13, in the assay with MCC-26, with MKL-1, in the assay with MKL-2, with UISO and with WaGa was “inactive” each time. Also, the Potency entry with C33A and with CAOV3 was “inactive” throughout.

Consider `CC(=O)c1cc2ccccc2s1`, for which the Potency entry with MCC-13, with MCC-26, with MKL-1, with MKL-2, in the assay with UISO and with WaGa was “inactive” each time. The Potency entry in the assay with C33A and in the assay on CAOV3 was “inactive” in each case.

As to `CC(=O)Nc1c(I)c(NC(C)=O)c(I)c(C(=O)O)c1I`, the Potency entry in the assay on MCC-13, in the assay on MCC-26, in the assay with MKL-1, with MKL-2, in the assay with UISO and in the assay on WaGa was “inactive” in each case. Moreover, the Potency entry with C33A and in the assay with CAOV3 was “inactive” in each case.

Regarding `CC(C)OP(=O)(CP(=O)(OC(C)C)OC(C)C)OC(C)C`, the Potency entry in the assay with MCC-13, with MCC-26, in the assay on MKL-1, in the assay with MKL-2, in the assay with UISO and in the assay with WaGa was “inactive” each time. Besides, the Potency entry in the assay on C33A and with CAOV3 was “inactive” in each case.

Regarding `CCCOc1ccc2c(c1)CC[C@@H]1[C@@H]2CC[C@]2(C)C(OC)CC[C@@H]12` (some centres undefined), the Potency entry with MCC-13, in the assay with MCC-26, in the assay with MKL-1, in the assay with MKL-2, with UISO and in the assay with WaGa was “inactive” each time. Moreover, the Potency entry in the assay on C33A and in the assay on CAOV3 was “inactive” throughout.

As to `Cc1sccc1Br`, the Potency result in the assay with MCC-13, in the assay on MCC-26, in the assay on MKL-1, in the assay with MKL-2, with UISO and with WaGa was “inactive” in each case. The Potency entry in the assay on C33A and in the assay on CAOV3 was “inactive” throughout.

In the case of `NCC[C@H](O)C(=O)N[C@@H]1C[C@H](N)[C@@H](O[C@H]2O[C@H](CN)[C@@H](O)[C@H](O)[C@@H]2O)[C@H](O)[C@@H]1O[C@H]1O[C@H](CO)[C@@H](O)[C@H](N)[C@@H]1O`, the activity change, negative = cytotoxicity in the assay on MCC-13 was 1.29% [at 0.597 µM]; in the assay on MCC-26, 13.8% [at 0.597 µM]; in the assay on MKL-1 it was 9.09% [at 0.597 µM]; in the assay with MKL-2, 22.5% [at 0.597 µM]; in the assay on UISO, 23.5% [at 0.597 µM]; with WaGa, 23.2% [at 0.597 µM]. Further, the activity change, negative = cytotoxicity was 13.2% [at 0.462 µM] in the assay with C33A and 10.2% [at 0.462 µM] in the assay on CAOV3.
